According to PMC5540273 (PLoS ONE, 2017):
Where two headings read alike, the source gives them in different places.

Experiments:
Conditions in all cases: n = 1
IRAK4 = test system: IRAK4
ITK = test system: ITK
[1] = test system: JAK1(JH1domain-catalytic)
[2] = test system: JAK1(JH2domain-pseudokinase)
[3] = test system: JAK2(JH1domain-catalytic)
[4] = test system: JAK3(JH1domain-catalytic)
JNK1 = test system: T1, JNK1
T1 construct: gene MAPK8

JNK2 = test system: T2, JNK2
T2 construct: gene MAPK9

JNK3 = test system: T3, JNK3
T3 construct: gene MAPK10

KIT-autoinhibited = test system: KIT-autoinhibited
[5] = concentration: 1 μM, replicates: in singlicate
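Note: KINOMEscan kinase panel screen.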

| SMILES | %Inh (IRAK4; [5]) [%] | %Inh (ITK; [5]) [%] | %Inh [1, 5] [%] | %Inh [2, 5] [%] | %Inh [3, 5] [%] | %Inh [4, 5] [%] | %Inh (JNK1; [5]) [%] | %Inh (JNK2; [5]) [%] | %Inh (JNK3; [5]) [%] | %Inh (KIT-autoinhibited; [5]) [%] | %Inh (IRAK4; 1 µM) [%] | %Inh (ITK; 1 µM) [%] | %Inh ([1]; 1 µM) [%] | %Inh ([2]; 1 µM) [%] | %Inh ([3]; 1 µM) [%] | %Inh ([4]; 1 µM) [%] | %Inh (JNK1; 1 µM) [%] | %Inh (JNK2; 1 µM) [%] | %Inh (JNK3; 1 µM) [%] | %Inh (KIT-autoinhibited; 1 µM) [%] |
| --- | --- | --- | --- | --- | --- | --- | --- | --- | --- | --- | --- | --- | --- | --- | --- | --- | --- | --- | --- | --- |
| Cc1ccc(C(=O)Nc2ccc(Nc3ccnc4cc(-c5ccccn5)ccc34)cc2O)cc1.Cl [GW440146] | 9 | 0 | 16 | 0 | 5 | 0 | 5 | 15 | 0 | 17 |  |  |  |  |  |  |  |  |  |  |
| Cc1cccc(-c2nc(Nc3ccc4[nH]ncc4c3)c3ccccc3n2)n1 [GW857175] | 18 | 5 | 18 | 83 | 22 | 60 | 36 | 32 | 31 | 30 |  |  |  |  |  |  |  |  |  |  |
| COc1cc(Nc2nccc(N3CCC(NC(=O)Nc4cc(C)ccc4C)C3)n2)cc(OC)c1OC (centres unmarked) [GSK1379762] | 16 | 30 | 5 | 0 | 76 | 0 | 24 | 2 | 11 | 0 |  |  |  |  |  |  |  |  |  |  |
| COc1ccc2nc(-c3cccc(C)n3)nc(Nc3ccncc3)c2c1 [GSK204919] | 0 | 13 | 0 | 80 | 10 | 0 | 0 | 60 | 36 | 0 |  |  |  |  |  |  |  |  |  |  |
| Cc1csc(-c2nc(Nc3ccncc3)c3ccccc3n2)n1 [GW869640] | 0 | 11 | 0 | 74 | 53 | 9 | 54 | 16 | 15 | 24 |  |  |  |  |  |  |  |  |  |  |
| CCCc1ccc(S(=O)(=O)NC2CCN(c3ccnc(Nc4ccc(F)cc4)n3)C2)cc1 (centres unmarked) [GSK1379715] | 16 | 6 | 18 | 0 | 52 | 0 | 24 | 21 | 9 | 0 |  |  |  |  |  |  |  |  |  |  |
| O=C(Nc1n[nH]c2nc(-c3nccs3)c(Br)cc12)C1CCCC1 [SB-742609] | 39 | 24 | 16 | 0 | 23 | 0 | 38 | 27 | 17 | 16 |  |  |  |  |  |  |  |  |  |  |
| O=C(Nc1ccc2c(c1)OCO2)NC1CCN(c2ccnc(Nc3ccc(F)cc3)n2)C1 (centres unmarked) [GSK1379724] | 21 | 8 | 18 | 0 | 13 | 0 | 33 | 23 | 24 | 0 |  |  |  |  |  |  |  |  |  |  |
| CCn1c(-c2ccccn2)nc2cnccc21 [SB-736398] | 37 | 0 | 0 | 0 | 17 | 0 | 24 | 19 | 8 | 0 |  |  |  |  |  |  |  |  |  |  |
| Cc1ccc(NC(=O)Nc2cccc(Cl)c2)cc1-c1ccc(C(=O)Nc2ccncc2)cc1 [GSK1398468] | 13 | 16 | 16 | 6 | 1 | 0 | 15 | 14 | 0 | 0 |  |  |  |  |  |  |  |  |  |  |
| COc1ccc(CNC(=O)NC2CCN(c3ccnc(Nc4cc(OC)c(OC)c(OC)c4)n3)C2)cc1 (centres unmarked) [GSK1379748] | 0 | 7 | 0 | 0 | 87 | 0 | 0 | 0 | 0 | 0 |  |  |  |  |  |  |  |  |  |  |
| Cc1nnc(-c2ccc3occ(-c4ccc(S(C)=O)cc4)c3c2)[nH]1 (centres unmarked) | 0 | 13 | 3 | 90.4 | 11 | 22 | 3 | 26 | 45 | 11 |  |  |  |  |  |  |  |  |  |  |
| Cn1ccc2ncnc(Oc3ccc(Nc4nc5ccccc5[nH]4)cc3)c21 | 0 | 3 | 8 | 0 | 0 | 0 | 0 | 0 | 0 | 0 |  |  |  |  |  |  |  |  |  |  |
| CC(C)(C)c1ccc(C(=O)Nc2cn3cc(-c4cccnc4)ccc3n2)cc1 | 70 | 24 | 0 | 45 | 6 | 2 | 24 | 0 | 5 | 0 |  |  |  |  |  |  |  |  |  |  |
| COc1ccccc1-c1ccc2c(NC(=O)C3CC3)n[nH]c2n1 [SB-711239] | 7 | 0 | 25 | 0 | 0 | 13 | 0 | 9 | 0 | 0 |  |  |  |  |  |  |  |  |  |  |
| COc1cc2nccc(Nc3ccc(NC(=O)c4ccc(C)cc4)c(O)c3)c2cc1OC.Cl [GW440132] | 0 | 20 | 12 | 0 | 0 | 0 | 16 | 29 | 7 | 0 |  |  |  |  |  |  |  |  |  |  |
| CC(=O)Nc1nc2cnc(Nc3cc(NC(=O)c4cccc(CCC#N)c4)ccc3C)nc2s1 | 15 | 3 | 3 | 9 | 22 | 0 | 0 | 0 | 0 | 11 |  |  |  |  |  |  |  |  |  |  |
| Cc1cccc(-c2nc(C)cc(Nc3ccncc3)n2)n1 [GSK257997] | 1 | 12 | 13 | 0 | 0 | 0 | 4 | 43 | 32 | 0 |  |  |  |  |  |  |  |  |  |  |

| SMILES | %Inh (IRAK4; [5]) [%] | %Inh (ITK; [5]) [%] | %Inh [1, 5] [%] | %Inh [2, 5] [%] | %Inh [3, 5] [%] | %Inh [4, 5] [%] | %Inh (JNK1; [5]) [%] | %Inh (JNK2; [5]) [%] | %Inh (JNK3; [5]) [%] | %Inh (KIT-autoinhibited; [5]) [%] | %Inh (IRAK4; 1 µM) [%] | %Inh (ITK; 1 µM) [%] | %Inh ([1]; 1 µM) [%] | %Inh ([2]; 1 µM) [%] | %Inh ([3]; 1 µM) [%] | %Inh ([4]; 1 µM) [%] | %Inh (JNK1; 1 µM) [%] | %Inh (JNK2; 1 µM) [%] | %Inh (JNK3; 1 µM) [%] | %Inh (KIT-autoinhibited; 1 µM) [%] |
| --- | --- | --- | --- | --- | --- | --- | --- | --- | --- | --- | --- | --- | --- | --- | --- | --- | --- | --- | --- | --- |
| Cc1cccc(-c2nc(-c3ccc(S(C)(=O)=O)cc3)sc2-c2ccnc(NCCc3ccccc3)c2)c1 | 9 | 0 | 2 | 4 | 8 | 0 | 0 | 0 | 0 | 0 |  |  |  |  |  |  |  |  |  |  |
| Cc1ccc(NC(=O)Nc2cc(C(C)(C)C)nn2-c2ccccc2)cc1 [GSK1014915] | 23 | 12 | 0 | 0 | 13 | 0 | 45 | 39 | 10 | 0 |  |  |  |  |  |  |  |  |  |  |
| Cc1cc(NCC(c2ccccc2)c2ccccc2)nc(NCc2ccc(C(F)(F)F)cc2)n1 [GW497681] | 8 | 0 | 10 | 0 | 0 | 0 | 0 | 0 | 0 | 0 |  |  |  |  |  |  |  |  |  |  |
| Cc1ccc(NC(=O)Nc2cccc(C(F)(F)F)c2)cc1 [GSK955403] |  |  |  |  |  |  |  |  |  |  | 0 | 12 | 0 | 12 | 0 | 0 | 58 | 26 | 46 | 3 |
| Cc1cc(-c2ccc3c(c2)CC[C@@H](N[C@@H](C)c2ccccc2)C3)cnc1N.Cl [GW412617] | 71 | 18 | 12 | 46 | 34 | 0 | 36 | 3 | 4 | 0 |  |  |  |  |  |  |  |  |  |  |
| COc1cc2ncnc(Nc3ccc4nc(-c5ccccc5)[nH]c4c3)c2cc1OC.Cl [GW282450] | 13 | 14 | 6 | 0 | 0 | 0 | 18 | 26 | 19 | 0 |  |  |  |  |  |  |  |  |  |  |
| Cc1cccc(-c2cc(Nc3ccncc3)c3ccccc3n2)n1 [GSK223675] | 13 | 0 | 11 | 5 | 100 | 0 | 11 | 27 | 15 | 0 |  |  |  |  |  |  |  |  |  |  |
| Cc1ccc(-c2cc(-c3c[nH]nc3-c3ccccn3)ccn2)cc1 [GW684088] | 0 | 0 | 12 | 1 | 0 | 0 | 29 | 36 | 53 | 2 |  |  |  |  |  |  |  |  |  |  |
| Fc1cc(Cl)ccc1Nc1ccnc2cc(I)ccc12 [GW551191] | 14 | 13 | 0 | 0 | 1 | 0 | 18 | 29 | 10 | 0 |  |  |  |  |  |  |  |  |  |  |
| Fc1cccc(COc2nnc(-c3ccc4c(c3)CCO4)o2)c1 | 5 | 23 | 0 | 10 | 0 | 5 | 6 | 0 | 0 | 0 |  |  |  |  |  |  |  |  |  |  |
| COc1cc2ncn(-c3cc(OCC4CCCO4)c(C(N)=O)s3)c2cc1OC (centres unmarked) [GSK204607] | 0 | 5 | 0 | 0 | 1 | 0 | 0 | 17 | 7 | 0 |  |  |  |  |  |  |  |  |  |  |
| COc1ccc(Nc2nccc(-c3cccc(NC(=O)c4cc5cc(F)ccc5[nH]4)c3)n2)cc1 [GSK1229782] | 3 | 23 | 34 | 0 | 10 | 0 | 28 | 34 | 15 | 0 |  |  |  |  |  |  |  |  |  |  |
| Cc1cccc(-c2nc(Nc3cccc(C(N)=O)c3)c3ccccc3n2)n1 [GW876019] | 4 | 8 | 0 | 78 | 12 | 15 | 0 | 0 | 0 | 10 |  |  |  |  |  |  |  |  |  |  |
| COc1cccc(-c2cc(-c3c[nH]nc3-c3ccccn3)ccn2)c1 [GW680338] | 0 | 2 | 7 | 0 | 0 | 0 | 42 | 40 | 50 | 0 |  |  |  |  |  |  |  |  |  |  |
| Cc1ccccc1-n1cnc2c(N)ncnc21 [SKF-97510] | 0 | 1 | 5 | 0 | 0 | 0 | 0 | 0 | 0 | 0 |  |  |  |  |  |  |  |  |  |  |
| Cc1cc(N2Cc3ccccc3C2)nc(Nc2ccc(S(=O)(=O)N3CCOCC3)cc2)n1.Cl [GSK1669917] | 0 | 0 | 11 | 0 | 0 | 0 | 3 | 13 | 1 | 3 |  |  |  |  |  |  |  |  |  |  |
| O=S(=O)(c1ccc(-c2ccnc3[nH]ccc23)cc1)N1CCCC1 [GSK846226] | 2 | 10 | 16 | 3 | 86 | 0 | 26 | 24 | 17 | 0 |  |  |  |  |  |  |  |  |  |  |
